For 1 sequence, binding signal results are on record in article PMC7862700, “An all-to-all approach to the identification of sequence-specific readers for epigenetic DNA modifications on cytosine”.

Assay in all cases: DAPPL (digital affinity profiling via proximity ligation, sequencing); 10 mM Tris-HCl pH 7.5, 50 mM NaCl, 1 mM DTT, 4% glycerol, room temperature, 30 min; GST-TFs on glutathione beads, 16-mer random dsDNA library, 0.1% formaldehyde crosslink after washing; high values mean tight binding
The target of one assay is T1, FEV (Homo sapiens, UniProt Q99581 1-238).
T1 sequence: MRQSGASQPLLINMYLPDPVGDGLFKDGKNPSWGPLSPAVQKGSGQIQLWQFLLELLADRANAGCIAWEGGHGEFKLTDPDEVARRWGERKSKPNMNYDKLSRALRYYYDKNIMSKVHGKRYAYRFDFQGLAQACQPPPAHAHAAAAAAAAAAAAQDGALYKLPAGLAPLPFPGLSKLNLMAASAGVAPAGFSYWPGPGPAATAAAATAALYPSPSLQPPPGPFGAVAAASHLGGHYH
The following applies: protein: recombinant; tags: N-terminal GST; dsDNA, one strand shown. The method, boiled down:
(§1)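 Human transcription factors carrying a GST fusion were produced in yeast, bound to glutathione beads, tagged with DNA barcodes and pooled together with a tag-only sample. Each pool was held with 200 nmole of a random double-stranded 16-mer DNA library in Tris/NaCl/DTT/glycerol buffer for 30 min at room temperature, then washed, crosslinked in 0.1% formaldehyde, proximity-ligated with BsaI/T4 ligase (1 h, 37 °C), PCR-amplified and sequenced on an Illumina NextSeq500. Binding signal is the read frequency of each hexamer for a given factor divided by its frequency in the tag-only sample.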

Another assay deals with ETV5 (Homo sapiens, UniProt P41161 1-510). The following applies: protein: recombinant; tags: N-terminal GST; dsDNA, one strand shown. Summed up: as §1
Chain of ETV5 (P41161 whole entry): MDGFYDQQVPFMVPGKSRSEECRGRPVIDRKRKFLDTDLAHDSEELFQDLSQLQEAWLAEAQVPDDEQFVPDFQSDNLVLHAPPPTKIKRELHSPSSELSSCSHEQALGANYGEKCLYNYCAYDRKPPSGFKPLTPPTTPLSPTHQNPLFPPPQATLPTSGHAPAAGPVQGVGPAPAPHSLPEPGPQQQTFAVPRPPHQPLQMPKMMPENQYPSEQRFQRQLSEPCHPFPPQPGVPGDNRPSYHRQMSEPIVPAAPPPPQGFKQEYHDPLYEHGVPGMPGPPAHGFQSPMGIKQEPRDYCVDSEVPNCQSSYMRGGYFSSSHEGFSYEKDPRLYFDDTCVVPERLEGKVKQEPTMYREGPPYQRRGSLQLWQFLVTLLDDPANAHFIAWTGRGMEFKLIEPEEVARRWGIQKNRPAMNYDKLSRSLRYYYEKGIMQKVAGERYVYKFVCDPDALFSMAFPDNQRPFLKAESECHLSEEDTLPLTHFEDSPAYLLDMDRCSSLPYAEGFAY
The target in a further assay is HSF1 (Homo sapiens, UniProt Q00613 1-529). As to conditions: protein: recombinant; tags: N-terminal GST; chain copies: 3; dsDNA, one strand shown. The method, boiled down: as §1
Chain of HSF1 (Q00613 whole entry): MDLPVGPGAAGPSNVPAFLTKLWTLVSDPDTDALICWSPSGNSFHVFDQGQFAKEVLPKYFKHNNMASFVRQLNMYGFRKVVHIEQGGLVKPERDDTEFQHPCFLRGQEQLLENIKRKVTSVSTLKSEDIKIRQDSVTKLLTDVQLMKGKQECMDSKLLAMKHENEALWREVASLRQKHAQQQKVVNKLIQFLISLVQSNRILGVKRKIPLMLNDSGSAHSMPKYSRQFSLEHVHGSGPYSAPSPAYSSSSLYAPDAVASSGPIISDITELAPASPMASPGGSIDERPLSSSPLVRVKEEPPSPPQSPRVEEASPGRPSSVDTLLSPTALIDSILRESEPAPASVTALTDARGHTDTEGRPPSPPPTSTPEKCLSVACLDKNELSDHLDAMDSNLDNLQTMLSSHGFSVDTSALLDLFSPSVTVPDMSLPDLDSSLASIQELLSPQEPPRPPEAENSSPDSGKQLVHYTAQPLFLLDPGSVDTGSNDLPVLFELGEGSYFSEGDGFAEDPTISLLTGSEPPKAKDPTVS
A further assay concerns the target T2, SPIC (Homo sapiens, UniProt Q8N5J4 1-248).
T2 sequence: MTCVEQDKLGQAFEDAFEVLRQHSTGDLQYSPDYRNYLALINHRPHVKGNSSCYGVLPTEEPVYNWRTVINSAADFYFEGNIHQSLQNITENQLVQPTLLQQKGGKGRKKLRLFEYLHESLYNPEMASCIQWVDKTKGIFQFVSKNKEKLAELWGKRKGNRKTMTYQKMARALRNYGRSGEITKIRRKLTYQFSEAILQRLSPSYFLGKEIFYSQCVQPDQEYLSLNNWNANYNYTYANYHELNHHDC
As to conditions: protein: recombinant; tags: N-terminal GST; dsDNA, one strand shown. Summed up: as §1

Another assay addresses ELF4 (Homo sapiens, UniProt Q99607 1-663). The following applies: protein: recombinant; tags: N-terminal GST; dsDNA, one strand shown. The method, boiled down: as §1
The next assay addresses T3, ELK4 (Homo sapiens, UniProt P28324-2 1-405).
T3 sequence: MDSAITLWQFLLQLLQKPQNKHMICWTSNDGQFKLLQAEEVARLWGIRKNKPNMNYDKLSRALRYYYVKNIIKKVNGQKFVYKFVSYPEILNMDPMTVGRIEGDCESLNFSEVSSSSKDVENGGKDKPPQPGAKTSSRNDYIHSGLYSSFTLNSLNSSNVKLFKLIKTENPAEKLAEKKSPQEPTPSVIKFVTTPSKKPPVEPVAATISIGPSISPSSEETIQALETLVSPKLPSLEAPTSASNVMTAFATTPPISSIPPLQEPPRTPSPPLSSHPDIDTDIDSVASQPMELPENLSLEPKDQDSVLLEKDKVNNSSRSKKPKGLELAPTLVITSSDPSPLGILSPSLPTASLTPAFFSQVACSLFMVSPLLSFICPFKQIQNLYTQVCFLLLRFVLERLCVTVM
As to conditions: protein: recombinant; tags: N-terminal GST; dsDNA, one strand shown. The method, boiled down:
as §1

For the next assay, the target named is T4, ETV2 (Homo sapiens, UniProt O00321 1-342).
T4 sequence: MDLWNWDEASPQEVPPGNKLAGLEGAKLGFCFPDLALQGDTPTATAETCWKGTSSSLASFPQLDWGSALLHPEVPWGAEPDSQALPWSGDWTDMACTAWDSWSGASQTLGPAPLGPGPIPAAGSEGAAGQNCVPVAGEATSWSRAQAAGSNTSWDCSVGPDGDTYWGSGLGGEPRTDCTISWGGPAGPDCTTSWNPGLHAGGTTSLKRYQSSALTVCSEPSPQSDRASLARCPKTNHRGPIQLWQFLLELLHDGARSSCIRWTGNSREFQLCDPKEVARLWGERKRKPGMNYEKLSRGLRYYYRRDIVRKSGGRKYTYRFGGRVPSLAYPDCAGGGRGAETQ
The following applies: protein: recombinant; tags: N-terminal GST; dsDNA, one strand shown. Summed up: as §1

Another assay addresses T5, ELF3 (Homo sapiens, UniProt P78545 1-371).
T5 sequence: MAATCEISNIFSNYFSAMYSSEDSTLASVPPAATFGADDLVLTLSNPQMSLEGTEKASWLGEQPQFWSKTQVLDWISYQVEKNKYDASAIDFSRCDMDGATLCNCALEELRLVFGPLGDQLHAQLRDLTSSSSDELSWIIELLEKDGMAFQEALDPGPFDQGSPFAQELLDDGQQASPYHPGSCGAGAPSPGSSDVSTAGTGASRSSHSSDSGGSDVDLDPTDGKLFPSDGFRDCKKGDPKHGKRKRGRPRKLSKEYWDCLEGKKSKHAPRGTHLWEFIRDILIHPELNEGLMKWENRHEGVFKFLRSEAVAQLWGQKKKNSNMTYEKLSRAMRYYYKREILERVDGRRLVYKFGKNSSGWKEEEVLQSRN
The following applies: protein: recombinant; tags: N-terminal GST; dsDNA, one strand shown. The method, boiled down: as §1

The next assay concerns the target CRX (Homo sapiens, UniProt O43186 1-299). As to conditions: protein: recombinant; tags: N-terminal GST; dsDNA, one strand shown. The method, boiled down: as §1
The target in another assay is ETV1 (Homo sapiens, UniProt P50549 1-477). The following applies: protein: recombinant; tags: N-terminal GST; dsDNA, one strand shown. The method, boiled down: as §1
Chain of ETV1 (P50549 whole entry): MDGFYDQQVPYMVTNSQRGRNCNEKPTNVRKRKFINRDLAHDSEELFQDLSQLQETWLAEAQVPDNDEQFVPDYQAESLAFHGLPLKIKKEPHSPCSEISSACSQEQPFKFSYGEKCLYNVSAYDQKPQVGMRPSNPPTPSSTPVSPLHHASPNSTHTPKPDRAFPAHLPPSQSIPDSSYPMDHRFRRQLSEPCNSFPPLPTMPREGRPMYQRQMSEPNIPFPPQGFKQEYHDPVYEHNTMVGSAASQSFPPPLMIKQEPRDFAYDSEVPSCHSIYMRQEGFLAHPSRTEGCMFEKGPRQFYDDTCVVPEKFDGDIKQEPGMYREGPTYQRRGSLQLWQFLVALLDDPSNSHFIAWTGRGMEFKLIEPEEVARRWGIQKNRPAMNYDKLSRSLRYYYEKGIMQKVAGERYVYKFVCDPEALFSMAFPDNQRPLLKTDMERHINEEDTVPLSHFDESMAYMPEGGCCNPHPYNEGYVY
A further assay addresses T6, ERF (Homo sapiens, UniProt P50548 1-548).
T6 sequence: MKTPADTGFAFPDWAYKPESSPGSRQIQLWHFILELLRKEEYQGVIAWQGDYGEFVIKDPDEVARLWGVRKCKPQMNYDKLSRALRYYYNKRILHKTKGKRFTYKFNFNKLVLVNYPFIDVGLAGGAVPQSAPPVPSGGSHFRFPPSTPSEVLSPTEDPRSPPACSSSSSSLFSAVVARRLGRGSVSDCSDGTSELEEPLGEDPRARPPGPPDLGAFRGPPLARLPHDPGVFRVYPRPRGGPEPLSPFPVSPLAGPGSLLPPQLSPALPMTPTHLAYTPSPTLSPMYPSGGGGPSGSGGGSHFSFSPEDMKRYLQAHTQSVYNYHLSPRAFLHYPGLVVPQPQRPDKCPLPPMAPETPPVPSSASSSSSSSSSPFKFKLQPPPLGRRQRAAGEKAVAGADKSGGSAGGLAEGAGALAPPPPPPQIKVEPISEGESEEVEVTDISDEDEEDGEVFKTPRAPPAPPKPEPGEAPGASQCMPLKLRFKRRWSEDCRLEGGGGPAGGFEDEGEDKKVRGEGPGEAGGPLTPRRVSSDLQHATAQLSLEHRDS
The following applies: protein: recombinant; tags: N-terminal GST; dsDNA, one strand shown. Summed up: as §1

In the next assay the target is T7, ETV3L (Homo sapiens, UniProt Q6ZN32 1-361).
T7 sequence: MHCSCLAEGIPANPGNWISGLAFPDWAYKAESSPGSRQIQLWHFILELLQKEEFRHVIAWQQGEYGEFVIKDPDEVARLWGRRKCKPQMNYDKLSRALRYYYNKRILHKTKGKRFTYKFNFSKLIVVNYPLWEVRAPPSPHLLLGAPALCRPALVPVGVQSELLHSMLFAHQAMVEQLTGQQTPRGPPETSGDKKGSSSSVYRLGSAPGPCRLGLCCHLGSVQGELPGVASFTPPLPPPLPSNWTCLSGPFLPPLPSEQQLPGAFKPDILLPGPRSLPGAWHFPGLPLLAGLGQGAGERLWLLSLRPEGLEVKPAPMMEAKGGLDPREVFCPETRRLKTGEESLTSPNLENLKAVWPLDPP
The following applies: protein: recombinant; tags: N-terminal GST; dsDNA, one strand shown. The method, boiled down:
as §1

The target in the next assay is T8, ETS2 (Homo sapiens, UniProt P15036 1-469).
T8 sequence: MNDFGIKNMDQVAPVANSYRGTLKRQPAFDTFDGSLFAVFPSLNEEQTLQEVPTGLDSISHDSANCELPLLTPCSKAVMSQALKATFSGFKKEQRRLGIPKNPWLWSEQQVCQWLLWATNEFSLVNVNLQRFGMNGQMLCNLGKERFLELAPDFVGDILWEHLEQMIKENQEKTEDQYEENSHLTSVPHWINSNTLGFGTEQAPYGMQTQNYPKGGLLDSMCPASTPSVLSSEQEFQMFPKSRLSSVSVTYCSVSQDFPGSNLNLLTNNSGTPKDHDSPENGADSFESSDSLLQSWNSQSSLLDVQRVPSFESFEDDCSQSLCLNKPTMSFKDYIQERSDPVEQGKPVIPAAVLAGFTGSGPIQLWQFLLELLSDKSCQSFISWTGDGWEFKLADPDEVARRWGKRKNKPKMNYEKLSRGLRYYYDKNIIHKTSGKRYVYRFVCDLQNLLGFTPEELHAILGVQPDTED
The following applies: protein: recombinant; tags: N-terminal GST; dsDNA, one strand shown. Summed up:
as §1

The next assay has as its target T9, SPDEF (Homo sapiens, UniProt O95238 1-335).
T9 sequence: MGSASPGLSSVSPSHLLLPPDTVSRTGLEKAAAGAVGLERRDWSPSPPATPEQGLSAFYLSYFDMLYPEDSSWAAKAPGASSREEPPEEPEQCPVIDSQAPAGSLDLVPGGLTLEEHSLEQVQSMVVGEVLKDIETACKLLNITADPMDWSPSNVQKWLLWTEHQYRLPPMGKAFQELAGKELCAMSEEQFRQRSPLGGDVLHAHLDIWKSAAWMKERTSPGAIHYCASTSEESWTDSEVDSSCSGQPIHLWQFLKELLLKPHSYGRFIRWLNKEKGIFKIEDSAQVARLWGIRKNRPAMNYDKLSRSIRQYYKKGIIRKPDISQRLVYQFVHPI
The following applies: protein: recombinant; tags: N-terminal GST; dsDNA, one strand shown. Summed up:
as §1

A further assay deals with T10, ETV7 (Homo sapiens, UniProt Q9Y603 1-341).
T10 sequence: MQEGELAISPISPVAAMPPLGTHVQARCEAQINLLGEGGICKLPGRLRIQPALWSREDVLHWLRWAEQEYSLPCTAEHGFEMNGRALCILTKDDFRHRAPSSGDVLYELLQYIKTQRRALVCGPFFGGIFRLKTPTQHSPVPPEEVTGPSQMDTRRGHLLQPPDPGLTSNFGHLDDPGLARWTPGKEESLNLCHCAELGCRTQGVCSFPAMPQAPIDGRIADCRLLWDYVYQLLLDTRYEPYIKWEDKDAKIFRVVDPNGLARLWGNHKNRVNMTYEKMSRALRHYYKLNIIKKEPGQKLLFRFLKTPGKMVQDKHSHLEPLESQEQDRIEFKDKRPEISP
The following applies: protein: recombinant; tags: N-terminal GST; dsDNA, one strand shown. The method, boiled down:
as §1

In another assay the target is T11, ELF5 (Homo sapiens, UniProt Q9UKW6-2 1-255).
T11 sequence: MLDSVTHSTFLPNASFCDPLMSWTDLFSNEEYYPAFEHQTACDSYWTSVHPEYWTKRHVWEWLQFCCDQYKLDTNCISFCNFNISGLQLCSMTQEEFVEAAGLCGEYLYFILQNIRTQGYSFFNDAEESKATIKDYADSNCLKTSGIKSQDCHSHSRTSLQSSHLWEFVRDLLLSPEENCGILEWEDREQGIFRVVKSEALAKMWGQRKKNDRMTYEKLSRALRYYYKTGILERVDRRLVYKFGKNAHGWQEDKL
The following applies: protein: recombinant; tags: N-terminal GST; dsDNA, one strand shown. Summed up: as §1

In the next assay the target is T12, ETV3 (Homo sapiens, UniProt P41162-2 1-143).
T12 sequence: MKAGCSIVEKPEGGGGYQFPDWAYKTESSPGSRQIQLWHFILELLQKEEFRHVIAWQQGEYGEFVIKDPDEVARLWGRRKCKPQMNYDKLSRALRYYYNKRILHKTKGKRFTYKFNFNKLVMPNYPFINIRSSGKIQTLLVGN
As to conditions: protein: recombinant; tags: N-terminal GST; dsDNA, one strand shown. Summed up:
as §1

The target of the next assay is ETV6 (Homo sapiens, UniProt P41212 1-452). The following applies: protein: recombinant; tags: N-terminal GST; dsDNA, one strand shown. The method, boiled down: as §1
Chain of ETV6 (P41212 whole entry): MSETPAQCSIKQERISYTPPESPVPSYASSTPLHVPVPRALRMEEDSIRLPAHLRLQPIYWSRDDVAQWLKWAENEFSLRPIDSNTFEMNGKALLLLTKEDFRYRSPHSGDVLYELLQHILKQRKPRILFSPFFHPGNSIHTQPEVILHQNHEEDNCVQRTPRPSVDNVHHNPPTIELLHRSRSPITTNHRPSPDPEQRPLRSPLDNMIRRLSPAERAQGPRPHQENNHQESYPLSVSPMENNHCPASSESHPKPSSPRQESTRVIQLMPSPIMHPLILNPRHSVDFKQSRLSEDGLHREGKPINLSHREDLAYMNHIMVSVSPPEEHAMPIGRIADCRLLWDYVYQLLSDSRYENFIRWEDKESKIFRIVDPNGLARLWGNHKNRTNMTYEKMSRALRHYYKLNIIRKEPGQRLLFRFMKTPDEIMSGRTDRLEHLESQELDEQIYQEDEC

Chain of CRX (O43186 whole entry): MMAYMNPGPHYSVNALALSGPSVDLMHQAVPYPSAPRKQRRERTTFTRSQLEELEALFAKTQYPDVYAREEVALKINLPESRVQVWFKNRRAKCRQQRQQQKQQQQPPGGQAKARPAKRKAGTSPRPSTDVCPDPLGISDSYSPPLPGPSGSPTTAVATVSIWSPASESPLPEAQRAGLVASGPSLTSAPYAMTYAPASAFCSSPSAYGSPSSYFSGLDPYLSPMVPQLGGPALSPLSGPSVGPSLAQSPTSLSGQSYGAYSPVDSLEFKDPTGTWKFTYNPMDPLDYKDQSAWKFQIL
Chain of ELF4 (Q99607 whole entry): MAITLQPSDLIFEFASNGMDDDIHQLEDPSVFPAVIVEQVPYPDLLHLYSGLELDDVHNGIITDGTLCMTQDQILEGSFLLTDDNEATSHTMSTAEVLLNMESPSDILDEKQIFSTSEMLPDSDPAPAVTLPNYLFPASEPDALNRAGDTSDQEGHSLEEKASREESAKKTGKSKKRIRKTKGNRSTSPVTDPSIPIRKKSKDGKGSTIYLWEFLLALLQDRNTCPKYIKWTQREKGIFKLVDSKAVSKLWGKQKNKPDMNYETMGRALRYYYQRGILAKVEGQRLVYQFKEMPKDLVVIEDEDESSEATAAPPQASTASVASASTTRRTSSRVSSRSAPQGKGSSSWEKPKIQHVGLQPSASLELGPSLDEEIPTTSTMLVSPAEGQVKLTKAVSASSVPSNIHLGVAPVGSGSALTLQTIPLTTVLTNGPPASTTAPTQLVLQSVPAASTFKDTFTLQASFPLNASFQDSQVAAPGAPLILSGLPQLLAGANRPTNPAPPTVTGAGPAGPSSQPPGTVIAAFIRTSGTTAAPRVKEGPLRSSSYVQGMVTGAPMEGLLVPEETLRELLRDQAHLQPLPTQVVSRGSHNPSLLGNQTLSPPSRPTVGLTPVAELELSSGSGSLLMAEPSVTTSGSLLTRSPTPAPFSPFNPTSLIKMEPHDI

As to CTAAGT, the binding signal in the assay with FEV was 1.13 fold enrichment (6-mer frequency, TF over GST control); with ETV5, 1.18 fold enrichment (6-mer frequency, TF over GST control); with HSF1, 1.3 fold enrichment (6-mer frequency, TF over GST control); with SPIC, 1.24 fold enrichment (6-mer frequency, TF over GST control); with ELF4 it was 1.24 fold enrichment (6-mer frequency, TF over GST control); in the assay with ELK4, 1.13 fold enrichment (6-mer frequency, TF over GST control). In addition, the binding signal was 1.24 fold enrichment (6-mer frequency, TF over GST control) with ETV2; 1.02 fold enrichment (6-mer frequency, TF over GST control) with ELF3; 1.8 fold enrichment (6-mer frequency, TF over GST control) with CRX; 1.18 fold enrichment (6-mer frequency, TF over GST control) in the assay with ETV1; 1.13 fold enrichment (6-mer frequency, TF over GST control) in the assay with ERF; 1.33 fold enrichment (6-mer frequency, TF over GST control) in the assay with ETV3L. The binding signal is 1.23 fold enrichment (6-mer frequency, TF over GST control) with ETS2; 1.3 fold enrichment (6-mer frequency, TF over GST control) in the assay with SPDEF; 1.29 fold enrichment (6-mer frequency, TF over GST control) in the assay with ETV7; 1.17 fold enrichment (6-mer frequency, TF over GST control) in the assay with ELF5; 1.21 fold enrichment (6-mer frequency, TF over GST control) with ETV3; 1.27 fold enrichment (6-mer frequency, TF over GST control) with ETV6.
